# Data reported in the supplement of paper PMC4022240.
# ± gives the standard deviation.
# What was measured:
# Experiment in all cases: peptide microarray binding signal (635 nm), min-max normalized on array (fraction of array maximum); higher = stronger binding
# [1] = target: T1, HaloTag-ATRX ADD domain (163-292)
# T1 chain: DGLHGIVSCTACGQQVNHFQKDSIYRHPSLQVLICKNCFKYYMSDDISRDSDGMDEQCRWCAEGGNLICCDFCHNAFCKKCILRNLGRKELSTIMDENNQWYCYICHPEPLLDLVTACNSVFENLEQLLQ
# Method in brief: (§1)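 Within each library, mean intensities of triplicate spots were min-max scaled to give the binding signal. The spots were histone 13-mer peptide–cellulose conjugates on nitrocellulose with a Cy3 tracer, blocked overnight at 4°C. They were then probed for 1 h at 4°C using biotin-labelled HaloTag reader fusions (10 nM to 1 μM) with streptavidin-Alexa Fluor 647 or rabbit histone antibodies (1:10,000 to 1:2,000) with anti-rabbit Alexa 647, and scanned at 635 nm for signal and 532 nm for misprints on an Axon GenePix 4000B.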
# [2] = target: HaloTag-ING2 PHD (mouse Ing2 200-280)
# Method in brief: as §1
# [3] = target: anti-H3K4me3 antibody ab8580
# Method in brief: as §1
# [4] = target: anti-H3K9me3 antibody ab8898
# Method in brief: as §1
# [5] = peptide region: H3 5-17, peptide modifications: H3K9ac H3K14ac, binder concentration: 1:2,000 dilution
# [6] = peptide region: H3 5-17, peptide modifications: H3K9ac H3K14ac, binder concentration: 1:10,000 dilution
# [7] = peptide region: H3 1-13, peptide modifications: H3T6ph H3R8cit, binder concentration: 1:2,000 dilution
# [8] = peptide region: H3 1-13, peptide modifications: H3T6ph H3R8cit, binder concentration: 1:10,000 dilution
# [9] = peptide region: H3 1-13, peptide modifications: H3T6ph H3K9ac, binder concentration: 1:2,000 dilution
# [10] = peptide region: H3 1-13, peptide modifications: H3T6ph H3K9ac, binder concentration: 1:10,000 dilution
# [11] = peptide region: H3 5-17, peptide modifications: H3K9ac H3K14me1, binder concentration: 1:2,000 dilution
# [12] = peptide region: H3 5-17, peptide modifications: H3K9ac H3K14me1, binder concentration: 1:10,000 dilution
# [13] = peptide region: H3 1-13, peptide modifications: H3T6ph H3R8me2a, binder concentration: 1:2,000 dilution
# [14] = peptide region: H3 1-13, peptide modifications: H3T6ph H3R8me2a, binder concentration: 1:10,000 dilution
binder,measurement,setting,value
QTARKSTGGKAPR [H3 5-17 Q T A R Kac S T G G Kac A P R],peptide microarray binding signal,"[1]; peptide region: H3 5-17, peptide modifications: H3K9ac H3K14ac, binder concentration: 50 nM",0.0318 ± 0.0049
same,peptide microarray binding signal,"[1]; peptide region: H3 5-17, peptide modifications: H3K9ac H3K14ac, binder concentration: 500 nM",0.0984 ± 0.027
same,peptide microarray binding signal,"[2]; peptide region: H3 5-17, peptide modifications: H3K9ac H3K14ac, binder concentration: 10 nM",0.0862 ± 0.034
same,peptide microarray binding signal,"[2]; peptide region: H3 5-17, peptide modifications: H3K9ac H3K14ac, binder concentration: 100 nM",0.048 ± 0.023
same,peptide microarray binding signal,[3]; [5],0.0141 ± 0.0045
same,peptide microarray binding signal,[3]; [6],0.0234 ± 0.0064
same,peptide microarray binding signal,[4]; [5],0.03 ± 0.0085
same,peptide microarray binding signal,[4]; [6],0.0332 ± 0.014
ARTKQTARKSTGG [H3 1-13 A R T K Q Tph A Rcit K S T G G],peptide microarray binding signal,"[1]; peptide region: H3 1-13, peptide modifications: H3T6ph H3R8cit, binder concentration: 50 nM",0.00461 ± 9.2e-05
same,peptide microarray binding signal,"[1]; peptide region: H3 1-13, peptide modifications: H3T6ph H3R8cit, binder concentration: 500 nM",0.00667 ± 0.00019
same,peptide microarray binding signal,"[2]; peptide region: H3 1-13, peptide modifications: H3T6ph H3R8cit, binder concentration: 10 nM",0.004536 ± 4e-05
same,peptide microarray binding signal,"[2]; peptide region: H3 1-13, peptide modifications: H3T6ph H3R8cit, binder concentration: 100 nM",0.00652 ± 0.00029
same,peptide microarray binding signal,[3]; [7],0.000396
same,peptide microarray binding signal,[3]; [8],0.000114 ± 1.3e-06
same,peptide microarray binding signal,[4]; [7],0.000332 ± 8.8e-06
same,peptide microarray binding signal,[4]; [8],0.000807 ± 2.5e-05
ARTKQTARKSTGG [H3 1-13 A R T K Q Tph A R Kac S T G G],peptide microarray binding signal,"[1]; peptide region: H3 1-13, peptide modifications: H3T6ph H3K9ac, binder concentration: 50 nM",0.00724 ± 0.00023
same,peptide microarray binding signal,"[1]; peptide region: H3 1-13, peptide modifications: H3T6ph H3K9ac, binder concentration: 500 nM",0.0156 ± 0.0012
same,peptide microarray binding signal,"[2]; peptide region: H3 1-13, peptide modifications: H3T6ph H3K9ac, binder concentration: 10 nM",0.0307 ± 0.002
same,peptide microarray binding signal,"[2]; peptide region: H3 1-13, peptide modifications: H3T6ph H3K9ac, binder concentration: 100 nM",0.0441 ± 0.0085
same,peptide microarray binding signal,[3]; [9],0.00995 ± 0.00061
same,peptide microarray binding signal,[3]; [10],0.00622 ± 0.00014
same,peptide microarray binding signal,[4]; [9],0.00527 ± 0.00089
same,peptide microarray binding signal,[4]; [10],0.00294 ± 0.00011
QTARKSTGGKAPR [H3 5-17 Q T A R Kac S T G G Kme A P R],peptide microarray binding signal,"[1]; peptide region: H3 5-17, peptide modifications: H3K9ac H3K14me1, binder concentration: 50 nM",0.00746 ± 0.00018
same,peptide microarray binding signal,"[1]; peptide region: H3 5-17, peptide modifications: H3K9ac H3K14me1, binder concentration: 500 nM",0.024 ± 0.0017
same,peptide microarray binding signal,"[2]; peptide region: H3 5-17, peptide modifications: H3K9ac H3K14me1, binder concentration: 10 nM",0.023 ± 0.0062
same,peptide microarray binding signal,"[2]; peptide region: H3 5-17, peptide modifications: H3K9ac H3K14me1, binder concentration: 100 nM",0.0497 ± 0.004
same,peptide microarray binding signal,[3]; [11],0.00345 ± 0.00048
same,peptide microarray binding signal,[3]; [12],0.00205 ± 3.8e-05
same,peptide microarray binding signal,[4]; [11],0.0192 ± 0.002
same,peptide microarray binding signal,[4]; [12],0.00882 ± 0.00058
ARTKQTARKSTGG [H3 1-13 A R T K Q Tph A Rme2a K S T G G],peptide microarray binding signal,"[1]; peptide region: H3 1-13, peptide modifications: H3T6ph H3R8me2a, binder concentration: 50 nM",0.00677 ± 0.00082
same,peptide microarray binding signal,"[1]; peptide region: H3 1-13, peptide modifications: H3T6ph H3R8me2a, binder concentration: 500 nM",0.0179 ± 0.002
same,peptide microarray binding signal,"[2]; peptide region: H3 1-13, peptide modifications: H3T6ph H3R8me2a, binder concentration: 10 nM",0.00961 ± 0.00061
same,peptide microarray binding signal,"[2]; peptide region: H3 1-13, peptide modifications: H3T6ph H3R8me2a, binder concentration: 100 nM",0.054 ± 0.0051
same,peptide microarray binding signal,[3]; [13],0.00166 ± 0.00015
same,peptide microarray binding signal,[3]; [14],0.0012 ± 1.2e-05
same,peptide microarray binding signal,[4]; [13],0.00384 ± 0.00058
same,peptide microarray binding signal,[4]; [14],0.00185 ± 6.1e-05
